Measured values: PubChem BioAssay (NCI)
About 83,000 compounds went through this panel and 20% of them were active in at least one assay; those are over-represented in the sample as a whole.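 Plates (96-well) were seeded with cells, treated with compound at one concentration, and incubated for 48 hours before percent growth was determined.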 Values without a mark were called inactive. Activity calls are given as the source filed them. How the source made its calls: active means growth percent below 10; inactive means the rest.

Each molecule was assayed on SW-620 colon (assay: NCI-60 one-dose screen, 48 h (100 = growth as untreated, 0 = no growth, -100 = all killed)). Conditions: 10 µM unless noted.
For `O=C(O)Cn1ccc2ccccc21`, the growth was 99.1%. In the case of `Cc1ccc2nc(CN(CCN(Cc3nc4ccc(C)cc4[nH]3)Cc3nc4ccc(C)cc4[nH]3)Cc3nc4ccc(C)cc4[nH]3)[nH]c2c1`, the growth is reported as -85.9% (active). Work on `CO[C@@]12[C@@H]3NC3CN1C1=C(C(=O)C(N)=C(C)C1=O)[C@@H]2COC(N)=O` (some centres undefined) yielded a growth of 10.4%. In the case of `COCCn1c(Nc2ccc(C(=O)NO)cc2)nc2ccccc21`, the growth is reported as 29.6%. For `N#Cc1c(NN)n(C2OC(CO)C(O)C2O)c2ncnc(N)c12` (centres undefined), the growth was -15.6% (active). Work on `CCCCCNCCCCCNc1cc(OC)cc2cccnc12` yielded a growth of 90.9%. Work on `Cc1cc(O)ccc1C1=NN(c2ccc(S(N)(=O)=O)cc2)C(=O)CC1` yielded a growth of 16.2%. Molecule `CC(=O)OC1Oc2cc(C)c(C)cc2-c2oc(=O)c(-c3ccc(F)cc3)cc21` (centres undefined) has a growth of 26.7%. `CCCCCCCCCCCCCCCC1=NCC[N+]1(CCO)CCO` was tested, and the growth was 57.6%. For `Nc1cc2nc3ccccc3oc-2cc1=O`, the growth was 11.6%. Work on `CCOC(=O)C(=CNc1ccccc1Cl)C(=O)OCC` yielded a growth of 98.4%. Molecule `O=[N+]([O-])c1cc(F)c2cccnc2c1O` has a growth of 87.4%. `O=C1C=CC(=O)N1CO` showed a growth of 115%. With `COc1ccc(C2C=C(c3ccc(Cl)cc3)N=C3SC=CN32)cc1` (centres undefined) the growth was 97.7%. For `CCCCCc1c(C)[nH]c(/C=C2\N=C(c3ccc[nH]3)C=C2CC)c1C`, the growth was -92.6% (active). In the case of `COc1ccc(CCN2COc3c([C@@H](C)CCC=C(C)C)ccc(C)c3C2)cc1OC`, the growth is reported as 40.4%. Molecule `Cc1nc([C@H]2CC[C@H]3[C@@H]4CCC5=CC(=O)CC[C@]5(C)[C@H]4CC[C@]23C)cs1` has a growth of 73.3%. Molecule `CC(=O)OC1Oc2ccccc2-c2oc3nc(=N)n(C)c-3cc21` (centres undefined) has a growth of 104%. `Cn1c(=O)c2c3c(oc2c2ccccc21)C(=O)c1ccccc1C3=O` showed a growth of 86.2%. `CN(CCO)c1ccc(N2Cc3ccccc3OC3=C2C(=O)c2c(O)ccc(O)c2C3=O)cn1` was tested, and the growth was -51.7% (active). With `Fc1ccc(-c2nnc(N3CCOCC3)c3ccccc23)cc1` the growth was 100%. With `CC(=O)[C@@]1(O)[C@H](C)C[C@H]2[C@@H]3C=C(C)C4=Cc5c(cnn5-c5ccccc5)C[C@]4(C)[C@H]3[C@@H](O)C[C@@]21C` the growth was -59.9% (active). `N#Cc1c(N)n(C2OC(CO)C(O)C2O)c2ncnc(N)c12` (centres undefined) was tested, and the growth was -33.3% (active). For `CCCCCCCCCCCCCCCCCC1=NC(C)(C)CN1C(C)(C)CO`, the growth was -100% (active). `CC(=O)OC1Oc2cc(C)c(C)cc2-c2oc(=O)c(-c3cc4ccccc4oc3=O)cc21` (centres undefined) showed a growth of 133%. `SCc1ccc(CS)cc1` was tested, and the growth was 102%. `CC1=C(C(=O)Nc2ccc(F)cc2)C(c2ccccc2)C2=C(CC(C)(C)CC2=O)N1` (centres undefined) was tested, and the growth was 89.7%. In the case of `O=C(C(=O)c1cccnc1)c1cccnc1`, the growth is reported as 103%. With `Clc1ccc2c(c1)-n1cccc1C(c1ccc3ccccc3c1)=NC2` the growth was 88%. For `COc1cccc(OCC(O)CN2CCN(c3ccccc3)CC2)c1` (centres undefined), the growth was 112%. In the case of `CSCCC1NC(=O)C(C(C)=Nc2ccccc2)=C1O` (centres undefined), the growth is reported as 104%. Molecule `CC(OC(=O)Nc1cccc(Cl)c1)C(=O)O` (centres undefined) has a growth of 99.5%. `C1=C\CCCCN2CC[C@H]3[C@H](CCCC/C=C\CCCN4C[C@@H](CCCCC/1)C[C@@H]3C4)C2` gave a growth of 79.8%. With `CCOc1c(C#N)c2c(N)ncnc2n1C1OC(CO)C(O)C1O` (centres undefined) the growth was 4.66% (active). In the case of `COc1cc(/C=C/c2ccc3c(Br)cc(Br)c(O)c3n2)ccc1O`, the growth is reported as 18.3%. Molecule `Cc1ccc(O)c(Cc2ccccc2)c1` has a growth of 98.4%. `c1ccc2c(c1)cnc1ccccc12` showed a growth of 98.5%. Molecule `O=C(Nc1ccc(Oc2ccc(NC(=O)Nc3ccccc3Cl)cc2)cc1)Nc1ccccc1Cl` has a growth of 51.7%.

The molecules below were run on MCF7 breast in the same assay as above. Conditions: 10 µM unless noted.
Molecule `O=C(O)Cn1ccc2ccccc21` has a growth of 96.4%. For `Cc1ccc2nc(CN(CCN(Cc3nc4ccc(C)cc4[nH]3)Cc3nc4ccc(C)cc4[nH]3)Cc3nc4ccc(C)cc4[nH]3)[nH]c2c1`, the growth was -95% (active). In the case of `CO[C@@]12[C@@H]3NC3CN1C1=C(C(=O)C(N)=C(C)C1=O)[C@@H]2COC(N)=O` (some centres undefined), the growth is reported as 6.55% (active). `COCCn1c(Nc2ccc(C(=O)NO)cc2)nc2ccccc21` gave a growth of 61.4%. `N#Cc1c(NN)n(C2OC(CO)C(O)C2O)c2ncnc(N)c12` (centres undefined) was tested, and the growth was -11.2% (active). In the case of `CCCCCNCCCCCNc1cc(OC)cc2cccnc12`, the growth is reported as 50.6%. `Cc1cc(O)ccc1C1=NN(c2ccc(S(N)(=O)=O)cc2)C(=O)CC1` gave a growth of 27.7%. `CC(=O)OC1Oc2cc(C)c(C)cc2-c2oc(=O)c(-c3ccc(F)cc3)cc21` (centres undefined) gave a growth of 38.3%. `CCCCCCCCCCCCCCCC1=NCC[N+]1(CCO)CCO` was tested, and the growth was 50.5%. In the case of `Nc1cc2nc3ccccc3oc-2cc1=O`, the growth is reported as 9.47% (active). In the case of `CCOC(=O)C(=CNc1ccccc1Cl)C(=O)OCC`, the growth is reported as 93.8%. `O=[N+]([O-])c1cc(F)c2cccnc2c1O` showed a growth of 94.7%. `O=C1C=CC(=O)N1CO` gave a growth of 104%. With `COc1ccc(C2C=C(c3ccc(Cl)cc3)N=C3SC=CN32)cc1` (centres undefined) the growth was 96.1%. In the case of `COc1ccc(CCN2COc3c([C@@H](C)CCC=C(C)C)ccc(C)c3C2)cc1OC`, the growth is reported as 40.6%. In the case of `Cc1nc([C@H]2CC[C@H]3[C@@H]4CCC5=CC(=O)CC[C@]5(C)[C@H]4CC[C@]23C)cs1`, the growth is reported as 55.2%. `CC(=O)OC1Oc2ccccc2-c2oc3nc(=N)n(C)c-3cc21` (centres undefined) gave a growth of 98.6%. For `Cn1c(=O)c2c3c(oc2c2ccccc21)C(=O)c1ccccc1C3=O`, the growth was 68.4%. For `CN(CCO)c1ccc(N2Cc3ccccc3OC3=C2C(=O)c2c(O)ccc(O)c2C3=O)cn1`, the growth was -34.9% (active). `Fc1ccc(-c2nnc(N3CCOCC3)c3ccccc23)cc1` gave a growth of 155%. `CC(=O)[C@@]1(O)[C@H](C)C[C@H]2[C@@H]3C=C(C)C4=Cc5c(cnn5-c5ccccc5)C[C@]4(C)[C@H]3[C@@H](O)C[C@@]21C` showed a growth of 15.5%. In the case of `N#Cc1c(N)n(C2OC(CO)C(O)C2O)c2ncnc(N)c12` (centres undefined), the growth is reported as -21.1% (active). For `CCCCCCCCCCCCCCCCCC1=NC(C)(C)CN1C(C)(C)CO`, the growth was -81% (active). In the case of `CC(=O)OC1Oc2cc(C)c(C)cc2-c2oc(=O)c(-c3cc4ccccc4oc3=O)cc21` (centres undefined), the growth is reported as 108%. With `CC1=C(C(=O)Nc2ccc(F)cc2)C(c2ccccc2)C2=C(CC(C)(C)CC2=O)N1` (centres undefined) the growth was 67.1%. `O=C(C(=O)c1cccnc1)c1cccnc1` was tested, and the growth was 97.5%. With `F` the growth was 30.7% [6.87 mM]. `COc1cccc(OCC(O)CN2CCN(c3ccccc3)CC2)c1` (centres undefined) gave a growth of 108%. In the case of `CSCCC1NC(=O)C(C(C)=Nc2ccccc2)=C1O` (centres undefined), the growth is reported as 91.3%. Work on `CC(OC(=O)Nc1cccc(Cl)c1)C(=O)O` (centres undefined) yielded a growth of 99.7%. `C1=C\CCCCN2CC[C@H]3[C@H](CCCC/C=C\CCCN4C[C@@H](CCCCC/1)C[C@@H]3C4)C2` gave a growth of 22.7%. For `CCOc1c(C#N)c2c(N)ncnc2n1C1OC(CO)C(O)C1O` (centres undefined), the growth was -3.56% (active). `COc1cc(/C=C/c2ccc3c(Br)cc(Br)c(O)c3n2)ccc1O` was tested, and the growth was 10.2%. With `Cc1ccc(O)c(Cc2ccccc2)c1` the growth was 114%. With `c1ccc2c(c1)cnc1ccccc12` the growth was 94.3%. For `O=C(Nc1ccc(Oc2ccc(NC(=O)Nc3ccccc3Cl)cc2)cc1)Nc1ccccc1Cl`, the growth was 44.1%.
